Several values for one entry are separate records, joined by “and”; a condition that tells them apart may be missing. Identical values can stand only once. Compounds without any hit were thinned out: in the full panel of roughly 83,000, 20% have a hit.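 For each line, cells grew in 96-well plates with the test compound present at a single concentration for 48 hours.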
What was measured:
Test in all cases: NCI-60 one-dose screen, 48 h (100 = growth as untreated, 0 = no growth, -100 = all killed); active means growth percent below 10; inactive means the rest
T-47D breast = test system: T-47D breast
BT-549 breast = test system: BT-549 breast
MDA-MB-435 melanoma = test system: MDA-MB-435 melanoma
SW-620 colon = test system: SW-620 colon
MCF7 breast = test system: MCF7 breast
HCT-116 colon = test system: HCT-116 colon
HCC-2998 colon = test system: HCC-2998 colon
KM12 colon = test system: KM12 colon

Measured: growth

CS/C(=C\c1ccc(C(=O)c2ccc(C)cc2)n1C)S(C)=O (stereo not given)
inactive: T-47D breast; 10 µM 79.7% | T-47D breast; 100 µM 47.6% | BT-549 breast; 10 µM 102% | BT-549 breast; 100 µM 47.4% | MDA-MB-435 melanoma; 10 µM 50.1% | MDA-MB-435 melanoma; 100 µM 26.9% | SW-620 colon; 10 µM 101% | SW-620 colon; 100 µM 97.4% | MCF7 breast; 10 µM 89.6% | MCF7 breast; 100 µM 70.7% | HCT-116 colon; 10 µM 97.1% | HCT-116 colon; 100 µM 70.9% | HCC-2998 colon; 10 µM 95.9% | HCC-2998 colon; 100 µM 87.2% | KM12 colon; 10 µM 94.3% | KM12 colon; 100 µM 72.8%

N=c1sc2ccccc2n1CC(=O)O
inactive: T-47D breast; 10 µM unless noted 95.8% | BT-549 breast; 10 µM unless noted 99.2% | MDA-MB-435 melanoma; 10 µM unless noted 113% | SW-620 colon; 10 µM unless noted 103% | MCF7 breast; 10 µM unless noted 99% | HCT-116 colon; 10 µM unless noted 95.7% | HCC-2998 colon; 10 µM unless noted 108%

CC1(C)OC(=O)C(=Cc2ccc(C#N)cc2)C(=O)O1
inactive: T-47D breast; 10 µM unless noted 86.4% and 102% | BT-549 breast; 10 µM unless noted 109% and 103% | MDA-MB-435 melanoma; 10 µM unless noted 108% and 105% | SW-620 colon; 10 µM unless noted 100% and 104% | MCF7 breast; 10 µM unless noted 104% and 95.6% | HCT-116 colon; 10 µM unless noted 96.5% and 108% | HCC-2998 colon; 10 µM unless noted 112% and 105%

CC(C)=NOC(C)C(=O)O (stereo not given)
inactive: T-47D breast; 10 µM unless noted 107% | BT-549 breast; 10 µM unless noted 98% | MDA-MB-435 melanoma; 10 µM unless noted 97.2% | SW-620 colon; 10 µM unless noted 103% | MCF7 breast; 10 µM unless noted 97% | HCT-116 colon; 10 µM unless noted 95.7% | HCC-2998 colon; 10 µM unless noted 100%

Cn1c(N)c(N=O)c(=O)n(C)c1=O
inactive: T-47D breast; 10 µM unless noted 105% and 99.8% | BT-549 breast; 10 µM unless noted 111% and 96.8% | MDA-MB-435 melanoma; 10 µM unless noted 109% and 102% | SW-620 colon; 10 µM unless noted 106% and 101% | MCF7 breast; 10 µM unless noted 98.1% and 99.5% | HCT-116 colon; 10 µM unless noted 102% and 90.8% | HCC-2998 colon; 10 µM unless noted 106% | KM12 colon; 10 µM unless noted 106% and 94.8%

COCCNC(C)=O
inactive: T-47D breast; 10 µM unless noted 89.5% | BT-549 breast; 10 µM unless noted 106% | MDA-MB-435 melanoma; 10 µM unless noted 105% | SW-620 colon; 10 µM unless noted 105% | MCF7 breast; 10 µM unless noted 94.1% | HCT-116 colon; 10 µM unless noted 105% | HCC-2998 colon; 10 µM unless noted 118%

COC(=O)c1cc(C(=O)OC)cc([N+](=O)[O-])c1
inactive: T-47D breast; 10 µM unless noted 111% | BT-549 breast; 10 µM unless noted 91.6% | MDA-MB-435 melanoma; 10 µM unless noted 115% | SW-620 colon; 10 µM unless noted 102% | MCF7 breast; 10 µM unless noted 98% | HCT-116 colon; 10 µM unless noted 95.3% | HCC-2998 colon; 10 µM unless noted 99.2% | KM12 colon; 10 µM unless noted 112%

O=C1CCC(=O)N1CC1CC2CCC1C2 (stereo not given)
inactive: T-47D breast; 10 µM unless noted 100% and 79.2% | BT-549 breast; 10 µM unless noted 90.1% | MDA-MB-435 melanoma; 10 µM unless noted 93.3% and 95.9% | SW-620 colon; 10 µM unless noted 104% and 100% | MCF7 breast; 10 µM unless noted 99% and 95.9% | HCT-116 colon; 10 µM unless noted 106% and 90.5% | HCC-2998 colon; 10 µM unless noted 106%

CC1CCC(=O)N1c1ccc(N)cc1 (stereo not given)
inactive: T-47D breast; 10 µM unless noted 81.9% | BT-549 breast; 10 µM unless noted 99.9% | MDA-MB-435 melanoma; 10 µM unless noted 109% | SW-620 colon; 10 µM unless noted 114% | MCF7 breast; 10 µM unless noted 97.6% | HCT-116 colon; 10 µM unless noted 101% | HCC-2998 colon; 10 µM unless noted 98.8%

CCOC(=O)NC(N)=O
inactive: T-47D breast; 10 µM unless noted 104% and 107% | BT-549 breast; 10 µM unless noted 96% and 110% | MDA-MB-435 melanoma; 10 µM unless noted 101% and 99% | SW-620 colon; 10 µM unless noted 107% and 111% | MCF7 breast; 10 µM unless noted 103% and 107% | HCT-116 colon; 10 µM unless noted 99.3% and 99.5% | HCC-2998 colon; 10 µM unless noted 103%

ON=C(C1CCCCC1)C1CCCCC1
inactive: T-47D breast; 10 µM unless noted 87.3% | BT-549 breast; 10 µM unless noted 108% | MDA-MB-435 melanoma; 10 µM unless noted 103% | SW-620 colon; 10 µM unless noted 102% | MCF7 breast; 10 µM unless noted 93.3% | HCT-116 colon; 10 µM unless noted 100% | HCC-2998 colon; 10 µM unless noted 109%

CCOC(=N)c1ccc(C(=N)OCC)cc1
inactive: T-47D breast; 10 µM unless noted 84% | BT-549 breast; 10 µM unless noted 98.2% | MDA-MB-435 melanoma; 10 µM unless noted 114% | SW-620 colon; 10 µM unless noted 119% | MCF7 breast; 10 µM unless noted 92.3% | HCT-116 colon; 10 µM unless noted 96% | HCC-2998 colon; 10 µM unless noted 109%

CSc1nc(N)c(N)c(N)n1
inactive: T-47D breast; 10 µM unless noted 97.2% | BT-549 breast; 10 µM unless noted 101% | MDA-MB-435 melanoma; 10 µM unless noted 112% | SW-620 colon; 10 µM unless noted 104% | MCF7 breast; 10 µM unless noted 105% | HCT-116 colon; 10 µM unless noted 86.5% | HCC-2998 colon; 10 µM unless noted 109%

O=C(O)c1c2c(nc3ccccc13)Cc1ccccc1-2
inactive: T-47D breast; 10 µM unless noted 97.3% and 98.5% | BT-549 breast; 10 µM unless noted 103% and 88.1% | MDA-MB-435 melanoma; 10 µM unless noted 112% and 96.6% | SW-620 colon; 10 µM unless noted 99.3% and 90.1% | MCF7 breast; 10 µM unless noted 97.3% and 92% | HCT-116 colon; 10 µM unless noted 95.6% and 104% | HCC-2998 colon; 10 µM unless noted 98.3% and 99.9% | KM12 colon; 10 µM unless noted 97.8% and 98.9%

Reference: PubChem BioAssay (NCI)
